Screening data: PubChem, National Center for Advancing Translational Sciences (NCATS)
Hits are enriched below; roughly 8.2% of the tested compounds scored in any of these assays.
ELG1 repair inh: inhibitors of ELG1-dependent DNA repair in HEK293T cells | actives 2.3% (n = 330,000) | Potency, µM (doses to about 46.1 µM), for inactives: at the top dose activity change, negative = inhibition, most hits filed as inhibitors | HEK293T ELG1-luciferase reporter, luminescence, 16 h; DNA damage induced by 5-fluorouridine; also: % is scaled to controls: 0 for no effect and ±100 for the full control effect; nearly all actives have a fitted effect of over 55% in size
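DMSO vehicle served as the neutral condition. Each well held 2,000 cells given 5-fluorouridine plus compound; after 16 hr at 37 °C/5% CO2, ONE-Glo was added and luciferase measured 30 min later.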
MCF10A rerep: induces DNA re-replication in MCF 10a normal breast cells | Potency, µM (top dose mostly 46.1 µM), inactives show at the top dose activity, positive = re-replication, hits mostly activators | MCF 10A DNA re-replication, Hoechst nuclear intensity, 48 h | actives 2.9% (n = 350,000); also: % of control where 0% means no effect; nearly all actives have a fitted effect of over 50% in size
KB-V1 cytotox: kills drug-selected multidrug resistant KB-V1 cells. KB-V1 MDR cells viability, CellTiter-Glo, 72 h. Potency, µM (series often up to 46.1 µM), usual class: cytotoxic. actives 3.4% (n = 400,000). AID 1347076; also: % is scaled to controls: 0 for no effect and ±100 for the full control effect; nearly all actives have a fitted effect of over 60% in size
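Cytotoxicity toward P-gp-expressing KB-V1 cells was determined as loss of CellTiter-Glo luminescence after 72 h at 37 degrees C. Compounds were tested in quantitative HTS format across a concentration range, with curves fitted to normalized data.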
KB-3-1 cytotox: kills parental KB-3-1 adenocarcinoma cells; KB-3-1 viability, CellTiter-Glo ATP luminescence, 72 h; Potency, µM (titrated, usually from 46.1 µM), most hits filed as cytotoxic; actives 1.4% (n = 400,000); also: % is scaled to controls: 0 for no effect and ±100 for the full control effect; nearly all actives have a fitted effect of over 60% in size
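Cytotoxicity in the drug-sensitive parental line KB-3-1 was scored as loss of CellTiter-Glo luminescence following 72 h incubation with compound. Values come from curve fitting of normalized concentration-response data.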
SW480 rereplic: inducers of DNA re-replication in SW480 colon cancer cells; SW480 DNA re-replication, Hoechst DNA content imaging, 48 h; Potency, µM (titrated, usually from 46.1 µM), inactives show at the top dose re-replication activation, hits mostly activators; actives 1.8% (n = 340,000); also: % of control where 0% means no effect; nearly all actives have a fitted effect of over 55% in size
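DNA re-replication was detected as more nuclei of elevated Hoechst intensity after 48 hr exposure to compound (23 nL pinned per well of 250 cells).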
* hit, by the source's call; [ ] = remark or other dose. Calls follow the shape of the dose curve; as a rule, active = well fitted curve in the direction sought with a large enough effect; inconclusive = small, poorly fitted or top-dose-only effect, or another doubt; inactive = no such curve, though single readings can be large; an effect the other way counts as inactive or inconclusive. Potency is read from the fitted curve at half-maximal effect.

`COc1ccc(N2CCN(C(=S)Nc3ccccc3OC)CC2)cc1` gave ELG1 repair inh 24%, MCF10A rerep 2%, KB-V1 cytotox inactive, KB-3-1 cytotox inactive and SW480 rereplic 1%.
Screening O=c1cc2c(n[nH]1)-c1ccccc1CC2 returned ELG1 repair inh 24%, MCF10A rerep -2%, KB-V1 cytotox inconclusive, KB-3-1 cytotox 1.3µM* and SW480 rereplic -13%.
COC(=O)[C@@]12C[C@@H](CC(=O)NCCCCc3ccccc3)C(=O)N(Cc3ccco3)C1=CCC(C)(C)C2 was read as KB-V1 cytotox inconclusive and KB-3-1 cytotox inactive.
Cc1ccc(S(=O)(=O)N2CCN(CC(=O)Nc3ccc4c(c3)CCC4)CC2)cc1C was read as ELG1 repair inh inconclusive, MCF10A rerep 7%, KB-V1 cytotox 2.9µM*, KB-3-1 cytotox inconclusive and SW480 rereplic -3%.
For Cc1ccnc(NC(=O)c2ccc([N+](=O)[O-])o2)c1 the results were ELG1 repair inh 15%, MCF10A rerep 4.1µM*, KB-V1 cytotox inactive, KB-3-1 cytotox inconclusive and SW480 rereplic 5.8µM*.
Cc1cc(C(=O)N/N=C/c2cc([N+](=O)[O-])ccc2O)c2ccccc2n1 was read as ELG1 repair inh -29%, MCF10A rerep 13%, KB-V1 cytotox inconclusive, KB-3-1 cytotox inactive and SW480 rereplic 16µM*.
For O=C(CNC(=O)c1ccccc1F)N/N=C/c1cc(Br)ccc1OC(=O)/C=C/c1ccco1 the results were ELG1 repair inh -19%, MCF10A rerep inconclusive, KB-V1 cytotox 16µM*, KB-3-1 cytotox inconclusive and SW480 rereplic 6.5µM*.
Screening O=C(Cc1csc(Nc2nc(=S)[nH]c3ccccc23)n1)N1CCN(c2cccc(C(F)(F)F)c2)CC1 returned ELG1 repair inh inconclusive, MCF10A rerep inconclusive, KB-V1 cytotox 23µM*, KB-3-1 cytotox 13µM* and SW480 rereplic 9%.
For Cc1cc(C)nc(NS(=O)(=O)c2ccc(NS(=O)(=O)c3ccc(F)c(F)c3)cc2)n1 the results were KB-V1 cytotox inactive and KB-3-1 cytotox inactive.
`Cc1ccc(Cl)cc1N1CCN(C(=O)c2ccc(NC(=O)c3nsc4ccccc34)cc2)CC1` gave KB-V1 cytotox inactive and KB-3-1 cytotox inactive.
CCOC(=O)N1CCC(NC(=O)c2cc(S(=O)(=O)N3CCc4ccccc43)cn2C)CC1 was read as ELG1 repair inh inconclusive, MCF10A rerep 0%, KB-V1 cytotox 3.3µM*, KB-3-1 cytotox inconclusive and SW480 rereplic -1%.
For Cc1cc(=O)n2cn[nH]c2n1 the results were MCF10A rerep -14%, KB-V1 cytotox inactive, KB-3-1 cytotox inconclusive and SW480 rereplic -2%.
CN(C)/C=C/C(=O)c1ccc2noc(-c3ccc(F)cc3)c2c1 was read as ELG1 repair inh 8.2µM*, MCF10A rerep inconclusive, KB-V1 cytotox inactive, KB-3-1 cytotox inactive and SW480 rereplic 3%.
CCc1ccc(Nc2ccc(S(=O)(=O)N3CCOCC3)cc2[N+](=O)[O-])cc1 was read as ELG1 repair inh -15%, MCF10A rerep -9%, KB-V1 cytotox 23µM*, KB-3-1 cytotox inactive and SW480 rereplic 3%.
Cc1nc2c3cc(F)ccc3n(CCN3CCCCC3)c2s1 was read as ELG1 repair inh 0%, MCF10A rerep 23µM*, KB-V1 cytotox inactive, KB-3-1 cytotox inconclusive and SW480 rereplic inconclusive.
CN(C)c1ccc(/C=N/NC(=O)c2ccc3c(c2)OCO3)cc1 was read as ELG1 repair inh inconclusive, MCF10A rerep 0%, KB-V1 cytotox inactive, KB-3-1 cytotox inactive and SW480 rereplic 12%.
For O=C(CN1C(=O)C2C3CCC(C3)C2C1=O)OCC(=O)c1cccc([N+](=O)[O-])c1 (stereo unspecified) the results were ELG1 repair inh 20%, MCF10A rerep -3%, KB-V1 cytotox inactive, KB-3-1 cytotox inactive and SW480 rereplic -2%.
Cc1ccc(Nc2nc(CSc3nnnn3C)cs2)cc1 was read as ELG1 repair inh inconclusive, MCF10A rerep 16%, KB-V1 cytotox 23µM*, KB-3-1 cytotox inactive and SW480 rereplic -4%.
`CCOC(=O)C1(CCCc2ccccc2)CCN(C(=O)CN2C(=O)CSC2=O)CC1` gave ELG1 repair inh 12µM*, MCF10A rerep inconclusive, KB-V1 cytotox inconclusive, KB-3-1 cytotox inactive and SW480 rereplic -2%.
`N#Cc1ccccc1S(=O)(=O)N1CCN(c2nc(-c3ccccc3)nc3ccccc23)CC1` gave KB-V1 cytotox inactive and KB-3-1 cytotox inconclusive.
For Cc1noc(C)c1CSc1nnc(-c2cccnc2)n1C1CCCCC1C (stereo unspecified) the results were ELG1 repair inh 17%, MCF10A rerep 5%, KB-V1 cytotox 23µM*, KB-3-1 cytotox inactive and SW480 rereplic 2%.
NS(=O)(=O)c1ccc(CCNCc2ccccc2OCc2ccc(Cl)cc2)cc1 was read as ELG1 repair inh -16%, MCF10A rerep inconclusive, KB-V1 cytotox inactive, KB-3-1 cytotox inconclusive and SW480 rereplic -1%.
O=c1c2ccccc2nnn1CSc1ccc2ccccc2n1 was read as ELG1 repair inh inconclusive, MCF10A rerep inconclusive, KB-V1 cytotox 23µM*, KB-3-1 cytotox inactive and SW480 rereplic 65%.
`O=C(Nc1ccccn1)c1ccco1` gave ELG1 repair inh inconclusive, MCF10A rerep 1%, KB-V1 cytotox inactive, KB-3-1 cytotox inactive and SW480 rereplic 1%.
Screening O=C(Cc1c(F)cccc1Cl)Nc1ccon1 returned ELG1 repair inh 9%, MCF10A rerep -1%, KB-V1 cytotox inactive, KB-3-1 cytotox inactive and SW480 rereplic 1%.
COc1c(C=O)c2c(c(OC)c1OC)-c1ccc(OC)c(=O)cc1C(NC(C)=O)CC2 (stereo unspecified) was read as MCF10A rerep inconclusive, KB-V1 cytotox inconclusive, KB-3-1 cytotox 0.0092µM* and SW480 rereplic 0.1µM*.
For COc1ccc(S(=O)(=O)N2CCOCC2)cc1NC(=O)c1ccc(S(=O)(=O)N(C)c2ccccc2OC)cc1 the results were MCF10A rerep 10%, KB-V1 cytotox inactive, KB-3-1 cytotox inactive and SW480 rereplic -13%.
For COc1ccc(-c2nnc3n(CCc4ccccc4)c(=O)c4ccccc4n23)cc1OC the results were ELG1 repair inh 6.5µM*, MCF10A rerep inconclusive, KB-V1 cytotox inactive, KB-3-1 cytotox inactive and SW480 rereplic 9%.
COc1ccc2c(c1)/C(=C\c1cccc(/C=C3/C(=O)Nc4ccc(OC)cc43)n1)C(=O)N2 was read as MCF10A rerep inconclusive, KB-V1 cytotox inactive, KB-3-1 cytotox 1.8µM* and SW480 rereplic 2.9µM*.
